Hits are enriched below; roughly 9.9% of the tested compounds scored in any of these assays.
KB-3-1 cytotox – kills parental KB-3-1 adenocarcinoma cells; KB-3-1 viability, CellTiter-Glo ATP luminescence, 72 h; Potency, µM (highest dose often 46.1 µM), most hits filed as cytotoxic; 400,000 tested, 1.4% active; AID 1347075; also: potency is read from the fitted curve at half-maximal effect; % is scaled to controls: 0 for no effect and ±100 for the full control effect; nearly all actives have a fitted effect of over 60% in size
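Viability of parental KB-3-1 cells, measured by CellTiter-Glo luminescence, followed a 72 h incubation at 37 °C with pinned compounds in phenol-red-free DMEM containing 10% FBS.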
KB-V1 cytotox – kills drug-selected multidrug resistant KB-V1 cells; KB-V1 MDR cells viability, CellTiter-Glo, 72 h; Potency, µM (top dose mostly 46.1 µM), usual class: cytotoxic; 400,000 tested, 3.4% active; also: potency is read from the fitted curve at half-maximal effect; % is scaled to controls: 0 for no effect and ±100 for the full control effect; nearly all actives have a fitted effect of over 60% in size
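KB-V1, DMEM (no phenol red) + 10% FBS; cpd pin-transferred, titration series; 72 h, 37 degrees C; CellTiter-Glo, luminescence. Data normalized, curve-fit.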
IL1B secr inh – inflammasome signaling inhibition, IL-1 beta readout; THP-1 LPS/ATP IL-1B secretion, AlphaLISA, 16 h; hits give low values; activity change, % at 57.5 µM; 360,000 tested, 4.7% active; AID 743279; in the data active = activity change below about -50%; inconclusive = mostly about -30% to -49%; also: % is scaled to controls: 0 for no effect and ±100 for the full control effect
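THP-1 cells pretreated 1 hr with compounds (up to 57.5 uM final), then stimulated with LPS (250 ng/mL final) plus ATP (1.25 mM final); secreted IL-1B measured by AlphaLISA after 16 hr, decreased signal indicating inhibition.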
SW480 rerep – DNA re-replication induction in SW480 cells; SW480 DNA re-replication, Hoechst DNA content imaging, 48 h; 340,000 tested, 1.8% active; Potency, µM (top dose mostly 46.1 µM), inactives show at the top dose re-replication activation, hits mostly activators; AID 624297; also: potency is read from the fitted curve at half-maximal effect; % of control where 0% means no effect; nearly all actives have a fitted effect of over 55% in size
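Cells (250 per well) received 23 nL compound or DMSO by pin tool and were kept 48 hr at 37 C, 5% CO2. Nuclei were then stained with Hoechst for 40 min and scanned for DNA content.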
MCF10A rereplic – DNA re-replication induction in MCF 10a cells. MCF 10A DNA re-replication, Hoechst nuclear intensity, 48 h. Potency, µM (titrated, usually from 46.1 µM), without a hit: top-dose activity, positive = re-replication, hits mostly activators. 350,000 tested, 2.9% active; also: potency is read from the fitted curve at half-maximal effect; % of control where 0% means no effect; nearly all actives have a fitted effect of over 50% in size
Numbers without * were called inactive; [ ] = dose if it differs, or a comment. Unless noted, calls follow the shape of the dose curve; as a rule, active = well fitted curve in the direction sought with a large enough effect; inconclusive = small, poorly fitted or top-dose-only effect, or another doubt; inactive = no such curve, though single readings can be large; an effect the other way counts as inactive or inconclusive.

Results for Cc1nn(C)c(Oc2cccc(Cl)c2)c1C(=O)Nc1ccc(F)cc1 ?
KB-3-1 cytotox: inactive; KB-V1 cytotox: 14.6µM*; IL1B secr inh: -7.0; SW480 rerep: -7.1%; MCF10A rereplic: 2.3%

Results for COCCNc1nc2cc(-c3ccsc3)sc2c(=O)n1C ?
KB-3-1 cytotox: inactive; KB-V1 cytotox: inactive; IL1B secr inh: 5.6

Results for Cc1cnc(C)c(Nc2nc(C(N)Cc3ccc(Cl)cc3)cs2)n1 (stereo not drawn) ?
KB-3-1 cytotox: inconclusive; KB-V1 cytotox: 20.6µM*; IL1B secr inh: -16.0

How did Cc1ccc(-c2cc(C(F)F)n3ncc(C(=O)N4CCN(c5cccc(C)c5C)CC4)c3n2)cc1 do in these assays?
KB-3-1 cytotox: inconclusive; KB-V1 cytotox: inconclusive; IL1B secr inh: 8.3; SW480 rerep: inconclusive; MCF10A rereplic: inconclusive

What do the screens show for `CC(=O)Nc1ccc(-c2ccnc3c2CC(C)(C(=O)Nc2ccc(Cl)cc2)O3)cc1` (stereo not drawn)?
KB-3-1 cytotox: inconclusive; KB-V1 cytotox: inconclusive; IL1B secr inh: -53.1*

Results for COc1ccc(-c2nnc3n(CCc4ccccc4)c(=O)c4ccccc4n23)c(OC)c1 ?
KB-3-1 cytotox: inactive; KB-V1 cytotox: inconclusive; IL1B secr inh: 25.9; SW480 rerep: 16.6%; MCF10A rereplic: 20.6µM*

How did NN(CCO)C(=S)Nc1ccc(Cl)cc1 do in these assays?
KB-3-1 cytotox: inactive; KB-V1 cytotox: inactive; IL1B secr inh: -0.7; SW480 rerep: -0.9%; MCF10A rereplic: 0.6%

How did CC1CCCCC1NS(=O)(=O)c1ccc(S(=O)(=O)NCc2ccncc2)cc1 (stereo not drawn) do in these assays?
KB-3-1 cytotox: inactive; KB-V1 cytotox: 16.4µM*; IL1B secr inh: -22.3; SW480 rerep: 0.5%; MCF10A rereplic: 21.3%

How did O=C(NC(=S)N1CCN(c2ccc([N+](=O)[O-])cc2)CC1)c1ccccc1F do in these assays?
KB-3-1 cytotox: inactive; KB-V1 cytotox: 20.6µM*; IL1B secr inh: -10.0; SW480 rerep: -2.5%; MCF10A rereplic: 10.2%

What do the screens show for `COc1cc(-c2nnc(-c3ccncc3)o2)ccc1OCc1ccccc1`?
KB-3-1 cytotox: inactive; KB-V1 cytotox: inactive; IL1B secr inh: 0.3; SW480 rerep: -17.7%; MCF10A rereplic: inconclusive

How did CC(C)=CC(=O)Nc1nc2ccc([N+](=O)[O-])cc2s1 do in these assays?
KB-3-1 cytotox: inactive; KB-V1 cytotox: inconclusive; IL1B secr inh: 24.9; SW480 rerep: inconclusive; MCF10A rereplic: 3.9%

Results for Cc1ccc(Nc2nc(-c3c(C)nc4ccccn34)cs2)cc1 ?
KB-3-1 cytotox: 0.0206µM*; KB-V1 cytotox: 0.164µM*; IL1B secr inh: -86.8*; SW480 rerep: inconclusive; MCF10A rereplic: inconclusive

What do the screens show for `CN(C(=O)CSc1cc(Cl)ccc1Cl)C1CCS(=O)(=O)C1` (stereo not drawn)?
KB-3-1 cytotox: inactive; KB-V1 cytotox: inactive; IL1B secr inh: -0.6; SW480 rerep: 0.3%; MCF10A rereplic: 4.3%

Results for O=[N+]([O-])c1ccc(Oc2ccc(OCc3ccccc3)cc2)nc1 ?
KB-3-1 cytotox: inactive; KB-V1 cytotox: inactive; IL1B secr inh: -80.4*; SW480 rerep: 8.8%; MCF10A rereplic: 5.5%

What do the screens show for `CCN(c1cccc(C)c1)S(=O)(=O)c1cc(CN2C(=O)c3cccnc3C2=O)ccc1OC`?
KB-3-1 cytotox: inactive; KB-V1 cytotox: inconclusive; IL1B secr inh: 20.6; SW480 rerep: inconclusive; MCF10A rereplic: -4.1%

How did N#C/C(=C\c1ccc(OCc2cccc(C(=O)O)c2)cc1)C(=O)NCc1ccco1 do in these assays?
KB-3-1 cytotox: inactive; KB-V1 cytotox: inactive; IL1B secr inh: -5.2; SW480 rerep: -6.2%; MCF10A rereplic: 20.4%

How did O=C(C#Cc1ccccc1)c1cccc([N+](=O)[O-])c1 do in these assays?
KB-3-1 cytotox: inactive; KB-V1 cytotox: inconclusive; IL1B secr inh: -74.0*; SW480 rerep: 7.31µM*; MCF10A rereplic: 2.91µM*

Results for CCOc1ccccc1C1C(C(=O)Nc2ccccc2)=C(C)Nc2c(C(=O)Nc3ccc(F)cc3)cnn21 (stereo not drawn) ?
KB-3-1 cytotox: inactive; KB-V1 cytotox: inactive

Results for COc1ccc(C(=O)NNC(=O)CSc2nc(C(C)C)nc3ccccc23)cc1 ?
KB-3-1 cytotox: inactive; KB-V1 cytotox: inactive; IL1B secr inh: -93.2*; SW480 rerep: 0.9%; MCF10A rereplic: inconclusive

What do the screens show for `Cc1c(Cc2ccc3c(c2)OCO3)sc(NC(=O)c2cccc3ccccc23)c1C(N)=O`?
KB-3-1 cytotox: inconclusive; KB-V1 cytotox: inactive; IL1B secr inh: -15.3; SW480 rerep: inconclusive; MCF10A rereplic: inconclusive

How did CC(C)C(c1nnnn1C1CCCC1)N1CCc2ccccc21 (stereo not drawn) do in these assays?
KB-3-1 cytotox: inactive; KB-V1 cytotox: inactive; IL1B secr inh: 7.4; SW480 rerep: -2.3%; MCF10A rereplic: 1.0%

What do the screens show for `CSc1nc(N(C)NC(=O)c2ccc(Cl)cc2)c2ccccc2n1`?
KB-3-1 cytotox: 0.581µM*; KB-V1 cytotox: 2.91µM*; IL1B secr inh: 0.0; SW480 rerep: 0.581µM*; MCF10A rereplic: inconclusive

Results for Cc1cccc(C)c1NC(=O)C(=O)NCC(c1cccnc1)N1CCc2ccccc21 (stereo not drawn) ?
KB-3-1 cytotox: inactive; KB-V1 cytotox: inconclusive

How did CCCCCn1c(SCC(=O)OCC)nc2cc(C(=O)NCc3ccco3)ccc2c1=O do in these assays?
KB-3-1 cytotox: inactive; KB-V1 cytotox: 20.6µM*; IL1B secr inh: 3.6; SW480 rerep: -7.3%; MCF10A rereplic: 9.3%

Results for Cc1ccc(-n2ncc(C(=O)NCCCN3CCCCC3)c2C2CCN(C(=O)OC(C)(C)C)CC2)cc1 ?
KB-3-1 cytotox: inactive; KB-V1 cytotox: inactive

Results for Cc1ccc(NC(=O)C2CCC(CNS(=O)(=O)c3ccc4c(c3)CCCC(=O)N4)CC2)cc1F (stereo not drawn) ?
KB-3-1 cytotox: inconclusive; KB-V1 cytotox: inactive

What do the screens show for `CC(C)c1ccccc1OS(N)(=O)=O`?
KB-3-1 cytotox: inactive; KB-V1 cytotox: inactive; IL1B secr inh: 29.9; SW480 rerep: -1.1%; MCF10A rereplic: 4.2%

What do the screens show for `COc1ccc(N(C(=O)c2snc(C(N)=O)c2N)C(C(=O)NC2CCCCC2)c2ccc(C)o2)cc1` (stereo not drawn)?
KB-3-1 cytotox: inactive; KB-V1 cytotox: inconclusive; IL1B secr inh: -50.3*; SW480 rerep: inconclusive; MCF10A rereplic: -18.5%

Results for CC(=O)Oc1ccccc1C(=O)NC(C)CCc1ccccc1 (stereo not drawn) ?
KB-3-1 cytotox: inactive; KB-V1 cytotox: inactive; IL1B secr inh: -71.9*; SW480 rerep: -2.1%; MCF10A rereplic: inconclusive

What do the screens show for `CC(=O)NC12CC3CC(C1)CC(C(=O)Nc1cccc(S(=O)(=O)N4CCCCCC4)c1)(C3)C2`?
KB-3-1 cytotox: inactive; KB-V1 cytotox: 14.6µM*; IL1B secr inh: -13.4; SW480 rerep: -0.3%; MCF10A rereplic: 15.4%

What do the screens show for `O=C1CC(N2CCN(C/C=C/c3ccccc3)CC2)C(=O)N1Cc1ccc(N2CCCC2=O)cc1` (stereo not drawn)?
KB-3-1 cytotox: inconclusive; KB-V1 cytotox: 10.3µM*; IL1B secr inh: -18.0; SW480 rerep: -0.7%; MCF10A rereplic: 7.7%

Compound activity as filed in PubChem BioAssay.
